The results in this text go back to PubChem BioAssay (NCI).

The structures appear in SMILES notation. About 83,000 compounds went through this panel and 20% of them were active in at least one assay; those are over-represented in the sample as a whole.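 Negative percent growth values reflect cell death: -40 means 40% of the cells present at the start died, and -100 means all died.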 A number with no mark means an inactive call. Activity calls are given as the source filed them. Rule for the calls: active = growth percent below 10; inactive = the rest.

The first assay deals with NCI/ADR-RES ovarian. Description: NCI-60 one-dose screen, 48 h (100 = growth as untreated, 0 = no growth, -100 = all killed). Conditions: 10 µM unless noted.
On to `CN(C)CCCNC(=O)c1cncnc1Nc1ccc2c(ccn2Cc2cccc(F)c2)c1`, for which the growth is 99.2%.
In the case of `CCOC(=O)/C(=C(/C)NCC(C)C)c1cc(O)c(O)c2c(C)cc(=O)[nH]c12`, the growth is 17.2%.
With `COc1ccc(Nc2ncc(C#N)c(NCCCNC(=O)C3CCC3)n2)cc1`, the growth is 83.1%.
For `C=C1SC(=Nc2ccccc2Cl)N(C(=O)c2sc3ccccc3c2Cl)C1(C)C`, the growth was 31.7%.
For the compound `CN1CC(c2ccc(Br)cc2)C(C(=O)c2ccc(Br)cc2)C12C(=O)Nc1ccccc12` (stereo not drawn), the growth is 58.9%.
`CC(C)Cc1nc(Nc2ccccc2)[nH]c(=O)c1C#N`: the growth is 62.9%.
`CC(C)(C)c1ccc(S(=O)(=O)Oc2ccc(-c3sc4cc(OS(=O)(=O)c5ccc(C(C)(C)C)cc5)ccc4c3C(=O)c3ccc(OCCN4CCCCC4)cc3)cc2)cc1`: the growth is 97.9%.
On the same count and under the same terms, as for `Nc1ncccc1O`, the figure is 77%; as for `COc1cc(C[C@H]2COc3cc(O)cc(O)c3C2=O)ccc1O`, 20.9%; as for `CCN(CC)C(=O)CC1=C(C)/C(=C/c2[nH]c(-c3ccc[nH]3)cc2OC)N=C1C`, 18.3%.
`COc1ccc(C2CC(c3ccccc3)=NN2C(=O)c2cc(OC)c(OC)c(OC)c2)cc1O` (stereo not drawn): the growth is -11.9% (active).
For the compound `C[C@@H]1CN(c2cnc(C(=O)Nc3cc(F)cc4cccnc34)cn2)C[C@H](C)N1`, the growth was 66%.
In the case of `O=C(Nc1cc(Cl)ccc1O)c1ccccc1Nc1ccnc(C(F)(F)F)c1`, the growth was -2.27% (active).
Still for that read-out and setting: as for `O=c1ccc2ccc(OCCN3CCCCC3)cc2o1`, the figure is 99.9%; as for `CC1(C)CC(=O)C2=C(C1)C(c1ccc(Cl)cc1)n1ncc(C#N)c1N2` (stereo not drawn), 106%; as for `CCOC(=O)C1=C(CCl)N(C)C(=O)NC1c1ccc2c(c1)OCO2` (stereo not drawn), 72%.
On to `COc1ccc(-c2cc(C(=O)N3N=C(c4ccc(N)cc4)CC3c3ccc(Cl)cc3)c3ccccc3n2)cc1` (stereo not drawn), for which the growth was 25.5%.
Consider `Cn1cc(-c2csc(-c3cn(C)c4ccccc34)n2)c2cnccc21`, for which the growth is 41.8%.
With `CC(C)c1ccc2c(c1)CC[C@H]1[C@](C)(C(=O)OCC#CCN3CCCC3)CCC[C@]21C`, the growth is 82.2%.
Regarding `Cc1cc(=O)n(C(=S)Nc2ccc(Cl)cc2)c2cc(O)ccc12`, the growth is 103%.
As for `O=C1Nc2ccc(Cl)cc2/C1=C/c1ccc[nH]1`, the growth is 112%.
For `COc1nc(/C=C\Nc2ccc3c(c2)OCCOCCOCCOCCO3)nc(OC)n1`, the growth is 93.7%.
The same measure, in the same setting: then `CC1=C2CC/C(C)=C/CC[C@]3(C)O[C@H]3CC/C(C)=C/[C@H]2OC1`, with 87.7%.
Regarding `CCN1C(=O)N(CC)C2C1NN=c1s/c(=C\c3ccc(OC)cc3)c(=O)n12` (stereo not drawn), the growth was 0.931% (active).
As for `Cc1nn(C)c2ncnc(N/N=C/c3cccc(O)c3O)c12`, the growth is 11.9%.
On to `CC(C)C1C2=C(NCCN1C(=O)c1ccncc1)C(C)(C)N(Cc1ccccc1)C2=O` (stereo not drawn), for which the growth was 99.4%.
On to `CN(C)c1ccc(C(=S)c2ccc(N(C)C)cc2)cc1`, for which the growth was 28.7%.
On the same count and under the same terms, then `CSc1ccc(N2C(=N)C(=S)N(c3ccc(C)cc3)C2=O)cc1`, with 106%.
Turning to `CCOC(=O)C/C(=N\Nc1cc(=O)[nH]c2ccc(C)cc12)C(=O)OCC`, the growth was 105%.
On the same count and under the same terms, as for `Clc1ccc(Nc2ncc(Cc3cccc(Cl)c3Cl)s2)cc1`, the figure is 93.3%; as for `CCOC(=O)c1nnn(-c2no[n+]([O-])c2-c2ccc(OC)cc2)c1COc1cccc2cccnc12`, 9.15% (active); as for `NC(=O)c1ccccc1OCC(=O)Nc1ccc(Cl)c(Cl)c1`, 107%.
On to `C=C1CC[C@@H]2C(C)(C)[C@H](O)CC[C@@]2(C)[C@@H]1COc1ccc2ccc(=O)oc2c1`, for which the growth was 5.04% (active).
On the same count and under the same terms, then `O=S(Nc1ccccc1)c1ccc(Cl)cc1` (stereo not drawn), with 106%; and `COc1cccc(-c2cn3nc(-c4cn(C)c5ccccc45)sc3n2)c1`, with 94.3%.
Take `COc1cc2c(cc1-c1c(C)noc1C)ncc1nc(CN3CCOCC3)n([C@H](C)COC(F)F)c12`: the growth was 40.8%.
Still for that read-out and setting: then `CN1c2ccccc2S(=O)(=O)n2c(SCC(=O)Nc3nc4ccc(F)cc4s3)nnc21`, with 89.7%.
On to `O=S(=O)(Nc1cc(Sc2nc3ccccc3s2)c(O)c2ccccc12)c1ccc2ccccc2c1`, for which the growth was 86.1%.
Consider `Cn1c(C#N)ccc1-c1ccc(F)c(NC(=O)c2ccc(F)cc2)c1`, for which the growth is 76.9%.

Another assay deals with T-47D breast. The assay is described as above. The following applies: 10 µM unless noted.
As for `CN(C)CCCNC(=O)c1cncnc1Nc1ccc2c(ccn2Cc2cccc(F)c2)c1`, the growth was 101%.
Turning to `CCOC(=O)/C(=C(/C)NCC(C)C)c1cc(O)c(O)c2c(C)cc(=O)[nH]c12`, the growth is 34.7%.
As to `COc1ccc(Nc2ncc(C#N)c(NCCCNC(=O)C3CCC3)n2)cc1`, the growth was 109%.
Still for that read-out and setting: then `C=C1SC(=Nc2ccccc2Cl)N(C(=O)c2sc3ccccc3c2Cl)C1(C)C`, with 34.7%.
Take `CN1CC(c2ccc(Br)cc2)C(C(=O)c2ccc(Br)cc2)C12C(=O)Nc1ccccc12` (stereo not drawn): the growth is 49.5%.
Consider `CC(C)Cc1nc(Nc2ccccc2)[nH]c(=O)c1C#N`, for which the growth is 40.8%.
`CC(C)(C)c1ccc(S(=O)(=O)Oc2ccc(-c3sc4cc(OS(=O)(=O)c5ccc(C(C)(C)C)cc5)ccc4c3C(=O)c3ccc(OCCN4CCCCC4)cc3)cc2)cc1`: the growth is 79.1%.
Turning to `Nc1ncccc1O`, the growth is 96.2%.
Regarding `COc1cc(C[C@H]2COc3cc(O)cc(O)c3C2=O)ccc1O`, the growth is 31.3%.
Regarding `CCN(CC)C(=O)CC1=C(C)/C(=C/c2[nH]c(-c3ccc[nH]3)cc2OC)N=C1C`, the growth is 33.4%.
Turning to `COc1ccc(C2CC(c3ccccc3)=NN2C(=O)c2cc(OC)c(OC)c(OC)c2)cc1O` (stereo not drawn), the growth was 70.9%.
Take `C[C@@H]1CN(c2cnc(C(=O)Nc3cc(F)cc4cccnc34)cn2)C[C@H](C)N1`: the growth is 30%.
On to `O=C(Nc1cc(Cl)ccc1O)c1ccccc1Nc1ccnc(C(F)(F)F)c1`, for which the growth is 0.662% (active).
In the case of `O=c1ccc2ccc(OCCN3CCCCC3)cc2o1`, the growth is 95.5%.
With `CC1(C)CC(=O)C2=C(C1)C(c1ccc(Cl)cc1)n1ncc(C#N)c1N2` (stereo not drawn), the growth is 85.8%.
In the case of `CCOC(=O)C1=C(CCl)N(C)C(=O)NC1c1ccc2c(c1)OCO2` (stereo not drawn), the growth was 35.6%.
As for `COc1ccc(-c2cc(C(=O)N3N=C(c4ccc(N)cc4)CC3c3ccc(Cl)cc3)c3ccccc3n2)cc1` (stereo not drawn), the growth is 47.4%.
As for `Cn1cc(-c2csc(-c3cn(C)c4ccccc34)n2)c2cnccc21`, the growth was 67.4%.
`CC(C)c1ccc2c(c1)CC[C@H]1[C@](C)(C(=O)OCC#CCN3CCCC3)CCC[C@]21C`: the growth was 63.4%.
As to `Cc1cc(=O)n(C(=S)Nc2ccc(Cl)cc2)c2cc(O)ccc12`, the growth was 85.4%.
Regarding `O=C1Nc2ccc(Cl)cc2/C1=C/c1ccc[nH]1`, the growth is 13%.
Regarding `COc1nc(/C=C\Nc2ccc3c(c2)OCCOCCOCCOCCO3)nc(OC)n1`, the growth is 87.5%.
Consider `CC1=C2CC/C(C)=C/CC[C@]3(C)O[C@H]3CC/C(C)=C/[C@H]2OC1`, for which the growth was 86%.
Take `CCN1C(=O)N(CC)C2C1NN=c1s/c(=C\c3ccc(OC)cc3)c(=O)n12` (stereo not drawn): the growth is 57.3%.
Turning to `Cc1nn(C)c2ncnc(N/N=C/c3cccc(O)c3O)c12`, the growth was 19%.
Regarding `CC(C)C1C2=C(NCCN1C(=O)c1ccncc1)C(C)(C)N(Cc1ccccc1)C2=O` (stereo not drawn), the growth is 103%.
As to `CN(C)c1ccc(C(=S)c2ccc(N(C)C)cc2)cc1`, the growth was 74.2%.
Take `CSc1ccc(N2C(=N)C(=S)N(c3ccc(C)cc3)C2=O)cc1`: the growth is 83%.
Still for that read-out and setting: then `CCOC(=O)C/C(=N\Nc1cc(=O)[nH]c2ccc(C)cc12)C(=O)OCC`, with 107%; and `Clc1ccc(Nc2ncc(Cc3cccc(Cl)c3Cl)s2)cc1`, with 77.9%; and `CCOC(=O)c1nnn(-c2no[n+]([O-])c2-c2ccc(OC)cc2)c1COc1cccc2cccnc12`, with 53.1%.
Consider `NC(=O)c1ccccc1OCC(=O)Nc1ccc(Cl)c(Cl)c1`, for which the growth was 79.8%.
As to `C=C1CC[C@@H]2C(C)(C)[C@H](O)CC[C@@]2(C)[C@@H]1COc1ccc2ccc(=O)oc2c1`, the growth was 7.88% (active).
As to `O=S(Nc1ccccc1)c1ccc(Cl)cc1` (stereo not drawn), the growth was 90.7%.
The same measure, in the same setting: then `COc1cccc(-c2cn3nc(-c4cn(C)c5ccccc45)sc3n2)c1`, with 89.9%; and `COc1cc2c(cc1-c1c(C)noc1C)ncc1nc(CN3CCOCC3)n([C@H](C)COC(F)F)c12`, with 13%; and `CN1c2ccccc2S(=O)(=O)n2c(SCC(=O)Nc3nc4ccc(F)cc4s3)nnc21`, with 112%.
On the same count and under the same terms, as for `O=S(=O)(Nc1cc(Sc2nc3ccccc3s2)c(O)c2ccccc12)c1ccc2ccccc2c1`, the figure is 79.5%.
In the case of `Cn1c(C#N)ccc1-c1ccc(F)c(NC(=O)c2ccc(F)cc2)c1`, the growth is 60.4%.
